# Results reported in PubChem BioAssay AID434970 (Sanford-Burnham Center for Chemical Genomics, 2010).
# The whole screen tested about 11,000 compounds, of which about 310 (2.8%) were called active. No stated cut-off is given here; in the data, active means activity change below about -85%; inactive means the rest. This excerpt belongs to a sample that is enriched for actives.
# System: intestinal alkaline phosphatase [Mus musculus]
# Experiment: activators of mouse IAP, confirmation, biochemical, luminescence, single concentration (AID 434970)
# Settings: purified mouse IAP, CDP-Star luminescence, 30 min, at 10 µM; activation factor: measured here: IAP activation factor, stronger effect = higher value; activity change, negative = activation: stronger effect = lower value
SMILES,activation factor,"activity change, negative = activation"
C=CCn1cc(CN2CCC(C(=O)Nc3cccc(-c4cccc(Cl)c4)c3)CC2)c(C)n1,3.74,-274% (active)
COc1cc2c3c(c1)C1(C(=O)N3C(C)(C)C=C2C)C(C#N)=C(N)Oc2cc(O)ccc21 (stereo unspecified),1,-0.3% (inactive)
CC1(C)Cc2c(sc3c2C2=NCCN2C=N3)CO1,0.94,5.95% (inactive)
COc1cc(-c2nnc(COC(=O)CSc3cc(C)c4ccccc4n3)o2)cc(OC)c1OC,0.99,0.95% (inactive)
O/N=C1/CC/C(=N\O)c2nn(-c3ccccc3)nc21,0.893,10.7% (inactive)
OCCN1CCN(C(=S)c2ccc(Cl)c(Cl)c2)CC1,0.845,15.5% (inactive)
CCOC(=O)c1ccc(-n2c(C)nc3c(cnn3-c3ccc(Cl)cc3)c2=O)cc1,0.964,3.55% (inactive)
CCOc1ccc(NC(=O)Nc2cc(C)ccc2OC)cc1,1.16,-15.9% (inactive)
Cc1onc(-c2ccccc2)c1NC(=O)Nc1ccc(OC(F)F)cc1,1.48,-47.9% (inactive)
[N-]=[N+]=CC(=O)CCCN1C(=O)c2ccccc2C1=O,1.09,-9.05% (inactive)
O=C(CN1CCOCC1)Nc1cccc(C(=O)Nc2cccc(C(F)(F)F)c2)c1,1.03,-2.95% (inactive)
O=S1(=O)CC(O)C(Nc2ccccc2)C1 (stereo unspecified),0.942,5.85% (inactive)
CCOC(=O)C1CCN(CCC(=O)Nc2ccccc2Cl)CC1,0.996,0.35% (inactive)
Cc1ccc(S(=O)(=O)N2CCC(C(=O)Nc3ccc(C(C)C)cc3)CC2)cc1,3.49,-249% (active)
CCOC(=O)Cc1cc(=O)n(-c2nc3ccccc3s2)[nH]1,0.806,19.4% (inactive)
COc1ccccc1C(=O)NCCN1CCN(C(=O)c2ccccc2OC)CC1,1.1,-10.1% (inactive)
C=CCNC(=O)/C(=C/c1ccco1)NC(=O)c1ccc(Br)o1,0.906,9.4% (inactive)
Cc1ccc(CC(NC(=O)C2CCCCC2)C(=O)O)cc1 (stereo unspecified),1.07,-6.55% (inactive)
O=C(Nc1cccc(Cl)c1)N1CCCC1,1.09,-8.6% (inactive)
CCOP(=O)(OCC)C(NC(=O)Nc1ccc(C)c(Cl)c1)c1ccccc1 (stereo unspecified),2.59,-159% (active)
COc1cc2c(c(OC)c1OC)C(c1ccccc1C)CC(=O)O2 (stereo unspecified),1.07,-6.55% (inactive)
COc1ccccc1CNC(=O)Cn1cccc1,0.944,5.65% (inactive)
CCCCCCCCCCCC(=O)NC(C(=O)OCC)C(O)c1cccc([N+](=O)[O-])c1 (stereo unspecified),1.03,-2.65% (inactive)
CCc1ccc(NC(=O)Nc2ccc3c(c2)N(C)C(=O)CS3)cc1,2.14,-114% (active)
Cc1nn(C/C(C#N)=N\O)c(C)[n+]1N,0.961,3.9% (inactive)
CCOC(=O)c1cccc(NC(=O)Nc2ccc(OCC)cc2)c1,1.88,-87.6% (inactive)

SMILES,activation factor,"activity change, negative = activation"
Cc1ccc2c(c1)nnn2C1CCN(S(C)(=O)=O)CC1,0.904,9.55% (inactive)
CC(=O)Nc1ccc(S(=O)(=O)Nc2cccc(NC(=O)C(C)(C)C)c2)cc1,1.12,-11.8% (inactive)
Cc1ccc(C)c(N2CCN(C(=O)CCc3nc(-c4ccc(Br)cc4)no3)CC2)c1,1.04,-4.15% (inactive)
Cc1cccc(NC(=O)NC2CCCc3ccccc32)c1 (stereo unspecified),3.36,-236% (active)
COc1ccccc1CN1CCN(S(=O)(=O)c2ccccc2)CC1,0.897,10.3% (inactive)
COc1ccc(CN(C(=O)c2ccco2)C2CC(C)N(C)CC2C)cc1 (stereo unspecified),0.982,1.75% (inactive)
NC(=O)CSc1nnc(-c2ccncc2)n1CCc1ccccc1,1.05,-5.05% (inactive)
CC[C@]1(C(=O)OC)[C@H]2C(=O)N(C)C(=O)[C@H]2[C@H]2CN(C)C(=NC3CCCCC3)N21,0.984,1.6% (inactive)
CC(C)c1ccc(NC(=O)NC(C)c2ccc3c(c2)OCO3)cc1 (stereo unspecified),3.31,-231% (active)
COc1cc(O)c2c(c1)OC(C)(C)CC2=O,1.08,-7.6% (inactive)
Cc1ccc(S(=O)(=O)Nc2ccc(O)c(Sc3ncn[nH]3)c2)cc1,0.349,65.1% (inactive)
COc1ccccc1C(CC(=O)Nc1ccc(C)c(C)c1)c1ccc(OC(C)C)cc1 (stereo unspecified),2.06,-106% (active)
COc1cc2oc(=O)cc(-c3ccc(-c4ccc(F)c(Cl)c4)cc3)c2c(OC)c1OC,0.913,8.7% (inactive)
CC[C@]12c3[nH]c4cc(-c5ccco5)ccc4c3CCN1C(=O)[C@@H](CC(=O)NCc1ccco1)C[C@@H]2C(=O)N1CCN(C(=O)C2CC2)CC1,1.23,-22.7% (inactive)
O=C(Nc1cccc(-c2cccc(Cl)c2)c1)C1CCN(Cc2ccc(CO)o2)CC1,2.61,-161% (active)
COc1ccc(NC(=S)Nc2cccc(S(=O)(=O)N3CCCCC3)c2)cc1,1.01,-1.4% (inactive)
CCOc1ccccc1NC(=O)C1CCCN(C(=O)Nc2ccccc2)C1 (stereo unspecified),0.961,3.9% (inactive)
S=C(NCc1cccc(Cl)c1)NC1CCCCC1,1.14,-14.3% (inactive)
CCOc1ccc2[nH]c3c(NCCC(C)C)ncnc3c2c1,1.85,-84.7% (inactive)
COc1cccc(C(=O)NC2CCN(C(=O)N3CCCCC3)CC2)c1,1.09,-9.3% (inactive)
O=C(Cc1cccs1)Nc1nnc(CCc2ccccc2)s1,1.15,-14.7% (inactive)
O=C(Nc1cccc(Cl)c1)NC1CCN(C2CCCCC2)C1 (stereo unspecified),1.85,-84.9% (inactive)
CCOC(=O)c1sc(NC(=O)Nc2cccc(Cl)c2)cc1C,1.83,-82.6% (inactive)
O=C(Nc1ccc(Cl)cc1)NC1CCCCC1Cc1ccco1 (stereo unspecified),2.11,-111% (active)
COc1cc2sc(-c3ccccc3OC)c(-c3ccc(OCCN4CCOCC4)cc3)c2cc1OC,1,-0.3% (inactive)
O=c1oc2cc(OCc3ccc([N+](=O)[O-])cc3)ccc2c2c1CCCC2,0.909,9.15% (inactive)

SMILES,activation factor,"activity change, negative = activation"
COc1cc(/C=C(\C#N)c2nc3ccc(C)cc3[nH]2)c([N+](=O)[O-])cc1OC,0.806,19.4% (inactive)
CC(=O)N1c2ccccc2C(C)(c2ccccc2)CC1(C)C (stereo unspecified),0.98,2% (inactive)
O=S1(=O)c2ccccc2OC(COCc2ccccc2)CN1Cc1ccccc1 (stereo unspecified),1.13,-13.2% (inactive)
CN1C(=O)CSc2ccc(NC(=O)NCCC3=CCCCC3)cc21,2.22,-122% (active)
Cc1ccc(NC(=O)CSCC(=O)O)c(C)c1,1.07,-7.15% (inactive)
CC(NC(=O)c1ccco1)c1ccc2c(c1)OCCO2 (stereo unspecified),0.968,3.25% (inactive)
C[C@H](CO)N1C[C@H](C)[C@@H](CN(C)C(=O)Nc2ccccc2)Oc2ccc(NC(=O)Nc3ccccc3)cc2C1=O,2.23,-123% (active)
Cc1ccccc1NC(=O)/C(=C\c1cccs1)NC(=O)c1ccccc1,1.02,-1.5% (inactive)
Clc1ccccc1CN(Cc1ccco1)Cc1nnnn1C1CCCC1,1.07,-7.45% (inactive)
CCOC(=O)c1c(C)[nH]c(O)c1C=Nc1ccc(C(F)(F)F)cc1,0.846,15.4% (inactive)
CCOc1ccc(Br)cc1S(=O)(=O)Nc1ccccc1N1CCOCC1,0.919,8.1% (inactive)
Cc1cc(C)n2cc(CSc3nnnn3-c3ccccc3)nc2n1,0.946,5.45% (inactive)
Cc1cc(C)cc(NC(=O)Cn2c(-c3ccccc3Cl)nc3ccccc32)c1,2.48,-148% (active)
COC(=O)c1sccc1NC(=O)C1CC=CCC1C(=O)O (stereo unspecified),0.998,0.15% (inactive)
CCOCCCNC(=O)C(C)NS(=O)(=O)c1ccc(C)cc1 (stereo unspecified),0.903,9.65% (inactive)
CCOc1ccccc1NC(=O)N1C2CCCC1CC(NC(=O)C1CC1)C2 (stereo unspecified),1.05,-5.1% (inactive)
COc1ccc(NC(=O)C2CCCN2c2ccc(OC)c(OC)c2)cc1OC (stereo unspecified),1.14,-14.2% (inactive)
Fc1ccc2[nH]c3c(NCCN4CCOCC4)ncnc3c2c1,1.07,-7.05% (inactive)
Cc1cc(NC(=O)Cn2c(=O)c3c(ncn3CC(C)C)n(Cc3ccccc3)c2=O)no1,1.09,-9.3% (inactive)
CCCN1C(=O)c2ccc(C(=O)NC3CCCCC3)cc2C1=O,1.07,-6.9% (inactive)
Cc1cc2c(ncn2C)c(NS(=O)(=O)c2cc(Cl)ccc2Cl)c1C,0.946,5.45% (inactive)
COc1ccc(CNC(=O)C[C@H]2C[C@H](C(=O)N3CCOCC3)[C@@]3(CCC4CCCC4)c4[nH]c5cc(CCC(=O)N(C)C)ccc5c4CCN3C2=O)cc1OC,1.07,-6.85% (inactive)
O=C(CN1C(=O)C2CC=CCC2C1=O)Nc1ccc(S(=O)(=O)NC2=NCCCCC2)cc1 (stereo unspecified),0.903,9.65% (inactive)
C=C(C)c1cccc(C(C)(C)NC(=O)Nc2ccc(C(N)=O)cc2)c1,2.18,-118% (active)
C#CCOCCOCCOCCNc1nc(N2CCN(C(=O)CCCCCCCCCCNC(=O)Cn3cc(C[C@@H](C)O)nn3)CC2)nc(N2CCN(C(=O)CCCCCCCCCCNC(=O)[C@H](CCCN=C(N)N)n3cc(C[C@@H](C)CC)nn3)CC2)n1,5.68,-468% (active)
CCN(CC)S(=O)(=O)c1cccc(-c2nnc(SCC(=O)c3cc(C)n(C)c3C)o2)c1,0.772,22.8% (inactive)
